Hits are enriched below; roughly 2.4% of the tested compounds scored in any of these assays.
TLR4-MyD88 BLA – inhibitors of TLR4-MyD88 association in cells, primary screen, cell-based, HeLa CL3-4, BLA complementation, FRET ratio. Toll-like receptor 4 (Homo sapiens) + Myeloid differentiation primary response protein …. HeLa CL3-4 TLR4/MyD88 BLA complementation. inhibition, % at 8.4 µM. actives 0.18% (n = 200,000). AID 861, 2007; in the data active means inhibition above about 25%;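 further: 0% = vehicle and 100% = reference inhibitor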
Target sequence (O00206 whole entry, looked up): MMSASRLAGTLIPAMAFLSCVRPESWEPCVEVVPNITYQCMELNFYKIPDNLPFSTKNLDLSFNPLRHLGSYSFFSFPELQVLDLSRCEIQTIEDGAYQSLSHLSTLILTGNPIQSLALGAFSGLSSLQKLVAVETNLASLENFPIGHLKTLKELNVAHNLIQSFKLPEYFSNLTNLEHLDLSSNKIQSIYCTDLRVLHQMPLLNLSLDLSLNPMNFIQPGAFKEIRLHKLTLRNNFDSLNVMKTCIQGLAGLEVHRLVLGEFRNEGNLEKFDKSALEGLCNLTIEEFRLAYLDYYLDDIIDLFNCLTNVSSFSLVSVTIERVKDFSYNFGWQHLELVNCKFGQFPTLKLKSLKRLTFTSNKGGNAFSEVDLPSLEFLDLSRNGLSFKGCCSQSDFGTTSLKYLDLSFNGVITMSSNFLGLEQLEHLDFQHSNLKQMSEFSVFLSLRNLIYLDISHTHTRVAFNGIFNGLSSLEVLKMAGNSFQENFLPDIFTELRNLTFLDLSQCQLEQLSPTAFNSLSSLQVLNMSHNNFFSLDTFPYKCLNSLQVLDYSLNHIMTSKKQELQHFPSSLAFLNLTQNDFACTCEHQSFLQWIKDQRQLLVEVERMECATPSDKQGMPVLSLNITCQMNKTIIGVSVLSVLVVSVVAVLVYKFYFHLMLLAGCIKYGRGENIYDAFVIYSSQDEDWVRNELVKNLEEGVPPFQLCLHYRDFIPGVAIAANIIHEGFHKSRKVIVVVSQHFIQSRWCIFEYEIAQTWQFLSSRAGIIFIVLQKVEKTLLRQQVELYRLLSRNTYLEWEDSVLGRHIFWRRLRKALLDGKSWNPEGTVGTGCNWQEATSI
Target sequence (Q99836 whole entry, looked up): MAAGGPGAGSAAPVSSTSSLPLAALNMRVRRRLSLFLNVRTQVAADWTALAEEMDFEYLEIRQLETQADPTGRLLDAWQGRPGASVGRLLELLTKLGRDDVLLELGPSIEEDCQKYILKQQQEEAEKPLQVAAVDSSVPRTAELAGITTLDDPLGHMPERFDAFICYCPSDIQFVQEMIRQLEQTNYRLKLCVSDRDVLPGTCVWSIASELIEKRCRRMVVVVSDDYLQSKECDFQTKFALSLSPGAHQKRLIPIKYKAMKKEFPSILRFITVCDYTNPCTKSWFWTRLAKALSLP
CRFR2-BP antag – antagonists of CRF-BP/CRF-R2 complex, primary screen, cell-based, HEK293, calcium dye fluorescence, uHTS. CRF-induced calcium fluorescence. inhibition, % at 11.8 µM. actives 0.59% (n = 350,000);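 active means inhibition of the ligand-induced calcium signal above about 50% at the single tested concentration, limit read from the data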
ABHD5-PLIN5 inh – ABHD5-PLIN5 interaction inhibitors, primary screen, cell lysate, split luciferase complementation, luminescence; actives 0.78% (n = 360,000); inhibition, % at 4 µM; Split G. princeps luciferase complementation, 4 h; Perilipin-5 (Homo sapiens) + 1-acylglycerol-3-phosphate O-acyltransferase ABHD5 (Homo …;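 active means inhibition above the mean inhibition across every tested compound plus 3 SD, cut at about 22% in these data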;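 further: 0% = DMSO only wells and the 100% control is not disclosed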
HTR2A ag – mouse Htr2a agonists via beta-arrestin recruitment, primary screen, cell-based, luminescence; activation, % at 7.6 µM; CHO-K1 mHTR2A beta-arrestin complementation; percent of 30 µM serotonin response; actives 0.66% (n = 360,000); AID 624169, 2012; 5-hydroxytryptamine receptor 2A (Mus musculus), P35363;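 active means activation above a run cutoff, the mean activation of all tested compounds plus 3 SD, cut at about 14% in these data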;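 further: 0% = plate median of compound wells and 100% = 30 µM serotonin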
TLR9-MyD88 block – inhibitors of TLR9-MyD88 association in cells, primary screen, cell-based, CHO, BLA complementation, fluorescence; CCF4 FRET ratio; Toll-like receptor 9 (Homo sapiens) + Myeloid differentiation primary response protein …; actives 0.21% (n = 340,000); inhibition, % at 4.98 µM;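 active means inhibition above the mean over all tested compounds plus 3 SD, cut at about 21% in these data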;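 further: 0% = DMSO only wells and 100% = clavulanate BLA inhibitor control wells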
NOD2-RIPK2 inh – NOD2-RIPK2 binding disruptors in cells, primary screen, fluorescence, CHO cells, BLA complementation. inhibition, % at 4.98 µM. CCF4 ratio. AID 624267, 2012. actives 0.38% (n = 360,000); in the data active means inhibition above about 21%;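 further: 0% = vehicle only and 100% = reference blocker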
TLR4 MyD88 cnf – TLR4-MyD88 association inhibitors, retest, confirmation, cell-based, HeLa CL3-4, BLA complementation, FRET ratio; shares compounds with TLR4-MyD88 BLA; AID 941, 2007; actives 50% (n = 350); inhibition, % at 8.4 µM; CCF4 FRET ratio;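 active means mean inhibition across three repeat runs above about 25% carried over from the earlier screen, limit read from the data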;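 further: plate controls were DMSO only for no effect and clavulanic acid blocking BLA at full dose for full effect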
BLA inhibitor ct – counter-screen for TLR4-MyD88 inhibitors: beta-lactamase reporter inhibitors; shares compounds with TLR4-MyD88 BLA; HeLa BLA reporter, CCF4 FRET ratio; inhibition, % at 8.4 µM; actives 63% (n = 350); AID 1237;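 active means mean inhibition over three repeats above about 26% taken from the earlier screen, limit read from the data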;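 further: HeLa cells stably expressing beta-lactamase reporter as counterscreen for TLR4-MyD88 inhibitors; 0% = DMSO and 100% = clavulanic acid full inhibition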
TLR9-MyD88 cf – TLR9-MyD88 association inhibitors, retest, confirmation, cell-based, CHO, BLA complementation, fluorescence, triplicate; shares compounds with TLR9-MyD88 block; CCF4 FRET ratio; inhibition, % at 4.98 µM; actives 51% (n = 680);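 active means mean inhibition across three repeats above about 21% taken from the earlier screen, limit read from the data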;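 further: blue over green emission ratio reports constitutive TLR9 MyD88 association via BLA complementation; 0% = DMSO vehicle wells and 100% = clavulanate BLA inhibitor wells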
BLA counter-1 – beta-lactamase reporter inhibitors in CHO cells, artefact control for TLR9-MyD88 binding inhibitor project, cell-based, fluorescence. shares compounds with TLR9-MyD88 block. CHO-BLA cells, CCF4 FRET ratio, BLA reporter. inhibition, % at 4.98 µM. actives 7% (n = 680). AID 540251, 2011;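 active means mean inhibition above a 50% cutoff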;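 further: counterscreen of TLR9-MyD88 hits on CMV-driven BLA in CHO-K1 cells; 0% = DMSO alone and 100% = clavulanate blocking BLA; higher means less blue over green ratio so more BLA blockade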
TLR9 CHO cytotox – CHO cell viability loss – luminescence, single concentration, cytotoxicity control for TLR9-MyD88 binding inhibitor project | shares compounds with TLR9-MyD88 block | TLR9-MyD88 CHO cells cytotoxicity | inhibition, % at 4.98 µM | actives 39% (n = 680); in the data active means inhibition above about 11%
ABHD5-PLIN5 conf – ABHD5-PLIN5 interaction inhibitors, confirmation, biochemical, luminescence | shares compounds with ABHD5-PLIN5 inh | inhibition, % at 4 µM | actives 67% (n = 2,200); in the data active means inhibition above about 23%;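 further: 0% = DMSO vehicle wells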
HNF4 split-luc – HNF4 dimerization inhibitors, counter-screen for ABHD5-PLIN5 interaction inhibitor project, biochemical, split-luciferase complementation, luminescence; actives 77% (n = 2,200); shares compounds with ABHD5-PLIN5 inh; inhibition, % at 4 µM;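 active means mean inhibition across replicate wells exceeding the computed hit threshold, cut at about 13% in these data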;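 further: light from luciferase halves that rejoin when HNF4 fusion proteins dimerize; 0% = DMSO only wells and the 100% control is not given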
NOD2-RIPK2 conf – NOD2-RIPK2 binding disruptors, retest, confirmation, fluorescence, CHO cells, BLA complementation, triplicate | shares compounds with NOD2-RIPK2 inh | CCF4 FRET | inhibition, % at 4.98 µM | actives 70% (n = 1,200) | AID 624370, 2012;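 active means mean inhibition across replicates above a set limit taken from the earlier primary screen, cut at about 21% in these data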;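 further: 0% = DMSO-only wells and the high end = clavulanate BLA-blocked wells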
BLA counter-2 – counter-screen for NOD2-RIPK2 interaction inhibitors: BLA reporter; inhibition, % at 4.98 µM; shares compounds with NOD2-RIPK2 inh; actives 57% (n = 1,200); CHO BLA reporter, CCF4 FRET ratio, counterscreen;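 active means mean inhibition above the low-control mean inhibition plus three low-control SD, cut at about 11% in these data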;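 further: 0% = DMSO only wells and 100% = clavulanate high control wells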
Numbers without * were called inactive; · = not tested or not shown.

SMILES	TLR4-MyD88 BLA	CRFR2-BP antag	ABHD5-PLIN5 inh	HTR2A ag	TLR9-MyD88 block	NOD2-RIPK2 inh	TLR4 MyD88 cnf	BLA inhibitor ct	TLR9-MyD88 cf	BLA counter-1	TLR9 CHO cytotox	NOD2-RIPK2 conf	BLA counter-2	others
COC(=O)[C@@]12C[C@@H](CC(=O)NCc3cccc4ccccc34)C(=O)N(CCc3ccc(OC)c(OC)c3)C1=CCC(C)(C)C2	·	·	9	0	·	-3	·	·	·	·	·	·	·
Nc1ccc2c(c1)Cc1cc([N+](=O)[O-])ccc1-2	46*	-116	-1	-1	46*	49*	38*	67*	31*	34	11*	58*	54*
CC(=O)C1=NN(c2ccccc2)C(c2ccc3c(c2)OCO3)N1c1ccccc1 (stereo not drawn)	28*	12	-11	-4	20	21*	17	36*	·	·	·	39*	49*
CCOc1ccc(S(=O)(=O)N2CCCC(C(=O)NCc3ccccn3)C2)cc1Cl (stereo not drawn)	·	-10	-4	7	-1	7	·	·	·	·	·	·	·
COC(=O)Cn1c(=O)c2c(nc3n2CC(C)CN3Cc2ccccc2)n(C)c1=O (stereo not drawn)	·	-8	0	3	-6	-6	·	·	·	·	·	·	·
O=C(NC(=O)N1CCN(c2cccc(Cl)c2)CC1)c1ccc(Cl)cc1	·	-11	-3	5	-13	-4	·	·	·	·	·	·	·
Cc1[nH]c2ccccc2c1/C=N/Nc1ccc([N+](=O)[O-])cc1	31*	-220	17	-5	26*	28*	24	43*	17	15	4	30*	42*
Cc1ccc([C@@H]2[C@@H]3C(=O)N(C)C(=O)[C@@H]3[C@]3(Cc4ccccc4)C(=O)N(Cc4ccccn4)CC(=O)N23)o1	·	-9	4	9	5	10	·	·	·	·	·	·	·
CC(C)C(=O)N1CCN(CCN2C(=O)c3cccc4cccc(c34)C2=O)CC1	·	-7	7	0	-5	1	·	·	·	·	·	·	·
COc1ccccc1CNC(=O)Nc1nc(C(N)CCc2ccccc2)cs1 (stereo not drawn)	·	·	-2	-4	·	3	·	·	·	·	·	·	·
COc1ccc(CN(C)S(=O)(=O)c2nnc(NC(=O)c3cccc(OC)c3)s2)cc1	·	30	-4	2	2	10	·	·	·	·	·	·	·
CNC(=O)COC(=O)c1ccccc1C(=O)c1ccc(Cl)c([N+](=O)[O-])c1	32*	44	2	-4	25*	24*	22	5	23*	19	8	53*	7
O=c1c2cc(N3CCOCC3)ccc2[nH]c(=S)n1Cc1ccc(Cl)cc1	2	-50	-6	-6	-4	-1	·	·	·	·	·	·	·
Cc1cc(C)cc(OCC(O)CN2CCN(C(=O)c3ccco3)CC2)c1 (stereo not drawn)	·	5	-3	4	5	1	·	·	·	·	·	·	·
O=c1c(Br)ccc(Br)cc1Br	·	2	84*	3	66*	85*	·	·	68*	39	98*	101*	48*	ABHD5-PLIN5 conf=101*;HNF4 split-luc=111*
CN(C)c1ccc(/C=C/c2ccc3ccccc3n2)cc1	·	-90	9	2	28*	46*	·	·	38*	53*	53*	58*	71*
COc1ccc2c(C#N)c3ccccn3c2c1	24	-21	-3	1	21*	11	·	·	5	8	7	·	·
O=C1Nc2ccccc2-n2nnnc2C1N1CCN(c2ccc(C(F)(F)F)cn2)CC1 (stereo not drawn)	·	·	0	0	·	-15	·	·	·	·	·	·	·
Cc1cc(Cl)n2c(nc3ccccc32)c1C#N	45*	-15	5	2	-4	23*	52*	56*	·	·	·	86*	63*
CCOC(=O)[C@]12CCC=C1N(Cc1ccco1)C(=O)[C@H](CC(=O)NCC1CCCCC1)C2	·	·	1	4	·	-2	·	·	·	·	·	·	·
CCCCNC(=O)c1nn(-c2ccccc2OC)c(=O)c2ccccc12	26*	6	0	3	24*	26*	20	23	14	18	1	23*	24*
CC1(C)CC(=O)C(C(C2=C(O)CC(C)(C)CC2=O)c2cccs2)C(=O)C1 (stereo not drawn)	25*	18	41*	-3	-1	-1	2	-11	·	·	·	·	·	ABHD5-PLIN5 conf=64*;HNF4 split-luc=69*
COc1ccc(NC(=O)CCN2C(=O)C3CC=CCC3C2=O)cc1S(=O)(=O)N1CCCCC1 (stereo not drawn)	·	13	6	-2	-7	-8	·	·	·	·	·	·	·
Cc1ccc(C)c(-n2sc3ccc(F)cc3c2=O)c1	·	-6	100*	-3	31*	26*	·	·	7	2	43*	33*	15*	ABHD5-PLIN5 conf=76*;HNF4 split-luc=114*
COc1cc(/C=C/c2ccc3c(Br)cc(Br)c(O)c3n2)ccc1O	·	1	-7	-5	26*	34*	·	·	28*	29	49*	45*	55*

Screening data deposited in PubChem BioAssay by several laboratories.
